Screening data as filed in PubChem.
PKA-R1A act: activators of PKA-R1A holoenzyme, primary screen, biochemical, fluorescence polarization, Cy5-IP20, bovine R1A, mouse PKAc. hit rate 0.083% among 340,000. PKA-R1A dissociation; scaled: DMSO 0%, 113 µM cGMP 100%. activation, % at 11.4 µM. cAMP-dependent protein kinase type I-alpha regulatory subunit (Bos taurus) + …;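 active = percent activation above the mean of all tested compounds plus 3 SD, cut at about 19% in these data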;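 also: higher means more PKAc released from R1A so a rise in polarization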
PAFAH1B2 FP inh: PAFAH1B2 enzyme inhibitors, primary screen, biochemical, fluorescence polarization, human; Platelet-activating factor acetylhydrolase IB subunit alpha2 (Homo sapiens), P68402; hit rate 1.2% among 340,000; inhibition, % at 3.39 µM; AID 492953, 2010; recombinant PAFAH1B2, FP-rhodamine activity probe;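 active = inhibition above the mean of all tested compounds plus 3 SD, cut at about 24% in these data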;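 also: 0% = enzyme with DMSO and 100% = wells lacking PAFAH1B2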
PAFAH1B3 inh: PAFAH1B3 enzyme inhibitors, primary screen, biochemical, fluorescence polarization, human; inhibition, % at 3.39 µM; Platelet-activating factor acetylhydrolase IB subunit alpha1 (Homo sapiens), Q15102; recombinant PAFAH1B3, FP-rhodamine probe; hit rate 0.28% among 340,000;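 active = inhibition above the screen-wide average of all tested compounds plus 3 SD, cut at about 25% in these data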;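 also: 0% = enzyme with DMSO only and 100% = wells lacking PAFAH1B3 protein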
Target sequence (Q15102 whole entry, looked up): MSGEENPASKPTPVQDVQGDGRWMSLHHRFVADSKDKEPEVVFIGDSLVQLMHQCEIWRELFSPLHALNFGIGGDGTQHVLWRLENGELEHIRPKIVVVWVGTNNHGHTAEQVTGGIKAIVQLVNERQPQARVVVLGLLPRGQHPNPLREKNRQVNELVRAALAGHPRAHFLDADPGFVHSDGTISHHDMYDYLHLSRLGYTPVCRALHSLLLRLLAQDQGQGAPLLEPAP
PAFAH2 FP inh: PAFAH2 enzyme inhibitors, primary screen, biochemical, fluorescence polarization, human; AID 492956, 2010; Platelet-activating factor acetylhydrolase 2, cytoplasmic (Homo sapiens), Q99487; recombinant PAFAH2, FP-rhodamine activity probe; inhibition, % at 3.39 µM; hit rate 0.99% among 340,000;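 active = inhibition above the mean over all tested compounds plus 3 SD, cut at about 30% in these data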;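 also: inhibitors block probe labeling of enzyme so polarization drops; 0% = enzyme with DMSO and 100% = wells lacking PAFAH2 protein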
PKA-R2B activ: activators of PKA-R2B holoenzyme, primary screen, biochemical, fluorescence polarization, Cy5-IP20, human | PKA-R2B holoenzyme dissociation; R2B truncated from residue 108, S112A mutant; 0% DMSO only, 100% 113 µM cGMP | hit rate 0.079% among 340,000 | activation, % at 11.4 µM | cAMP-dependent protein kinase catalytic subunit beta (Homo sapiens) + cAMP-dependent …;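 active = activation above a cutoff set at the mean over all compounds plus 3 SD, cut at about 18% in these data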;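 also: higher means more holoenzyme dissociation and a rise in polarization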
Target sequence (P31323 whole entry, looked up, other chains not shown, the tested form may be a part): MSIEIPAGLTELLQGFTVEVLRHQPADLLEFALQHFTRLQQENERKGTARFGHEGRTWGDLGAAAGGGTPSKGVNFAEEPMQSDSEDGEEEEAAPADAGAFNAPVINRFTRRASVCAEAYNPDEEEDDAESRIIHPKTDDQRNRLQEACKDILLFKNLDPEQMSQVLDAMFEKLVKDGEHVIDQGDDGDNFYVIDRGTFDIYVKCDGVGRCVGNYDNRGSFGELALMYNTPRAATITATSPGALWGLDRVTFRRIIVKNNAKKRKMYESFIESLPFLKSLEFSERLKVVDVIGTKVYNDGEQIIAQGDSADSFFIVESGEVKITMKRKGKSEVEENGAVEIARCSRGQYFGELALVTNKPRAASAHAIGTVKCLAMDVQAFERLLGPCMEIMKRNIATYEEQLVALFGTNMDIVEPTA
pPAFAH FP inh: pPAFAH enzyme inhibitors, primary screen, biochemical, fluorescence polarization, human | Platelet-activating factor acetylhydrolase (Homo sapiens), Q13093 | recombinant pPAFAH, FP-rhodamine probe fluorescence polarization | inhibition, % at 3.39 µM | hit rate 1.5% among 330,000 | AID 463082, 2010;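 active = inhibition above the mean inhibition across the screen plus 3 SD, cut at about 25% in these data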;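 also: inhibitors block binding of the rhodamine activity-based probe so polarization drops; 0% = enzyme with DMSO and 100% = wells lacking pPAFAH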
* = called active by the depositor; / = no result given. Most compounds without a hit are left out; they make up all but 2.6% or so of the library.

SMILES | PKA-R1A act | PAFAH1B2 FP inh | PAFAH1B3 inh | PAFAH2 FP inh | PKA-R2B activ | pPAFAH FP inh
Cc1ccc(S(=O)(=O)N2[C@@H](c3ccc(Cl)cc3)C(C(=O)O)=CC[C@H]2c2ccc(C(C)C)cc2)cc1 | 6.6 | 93.0* | 7.7 | 15.5 | -3.8 | 3.0
CC(/C=C/c1ccco1)=N\NC(=O)c1cc(Cl)ccc1O | 0.1 | 10.2 | 9.9 | 16.9 | -7.0 | 31.6*
CCc1c(C)c2ccc(OCC(=O)NCC3CCC(C(=O)O)CC3)c(C)c2oc1=O (stereo not drawn) | 3.1 | 3.2 | 2.2 | 1.9 | -8.1 | 4.8
COCC1CCN(C(=O)c2ccc3nc(Cc4cccc(Cl)c4)oc3c2)CC1 | 1.5 | / | / | / | 2.3 | /
COc1ccccc1N1CCN(C2CCCN(C(=O)c3snnc3C)C2)CC1 (stereo not drawn) | -4.2 | 10.2 | 5.0 | -4.6 | -10.0 | 3.5
Cc1ccc(S(=O)(=O)N(C)C)cc1NC(=O)c1cc(S(=O)(=O)N2CCCCC2)ccc1N1CCOCC1 | -3.2 | 5.7 | 8.1 | 7.7 | -6.5 | /
Cc1cc2cc(C(c3nnnn3Cc3ccco3)N3CCc4ccccc43)c(=O)[nH]c2cc1C (stereo not drawn) | -7.1 | 3.1 | 6.8 | 11.2 | 2.8 | 30.4*
COc1ccccc1N(CC(=O)NCCSCc1ccc(C)cc1)S(=O)(=O)c1ccccc1 | -0.5 | 26.8* | 1.3 | 1.0 | -11.0 | 2.2
C[C@H](NC(=O)c1ncn2c1C(=O)NC[C@@H]2C)c1ccccc1 | 7.0 | / | / | / | -2.5 | /
CC(=O)Nc1ccc(S(=O)(=O)N(C)CC(=O)OCC(=O)NNC(=O)c2ccccc2F)cc1 | 8.3 | 1.0 | -3.3 | -4.3 | 5.1 | 2.3
CCCCC1=CC2=CC(=O)C(C)(OC(=O)c3ccc(Cl)nc3)C(=O)C2=CO1 (stereo not drawn) | / | / | / | / | / | 53.5*
COc1ccc(OC)c(C2Nc3c(Cl)ccc(C(=O)O)c3C3C=CCC32)c1 (stereo not drawn) | -3.6 | 1.6 | 2.1 | 4.3 | -9.3 | 24.6*
O=C(COC(=O)CCNS(=O)(=O)c1ccccc1)NNC(=O)c1ccccc1 | 1.5 | 2.6 | 2.9 | 3.1 | -7.0 | 20.7
COc1ccc(C(=O)COC(=O)c2cccs2)cc1 | -3.6 | 9.0 | 4.1 | 12.1 | -4.7 | 4.0
CC(=O)Nc1ccc(NC(=O)CSc2nc3nc(C)cc(C)c3c(=O)[nH]2)cc1 | 2.9 | -4.2 | 11.7 | 11.4 | 10.4 | 9.7
Cc1cc([N+](=O)[O-])nn1Cc1ccc(C(=O)N/N=C/c2ccc(O)cc2O)cc1 | -12.3 | 4.7 | 14.8 | -13.1 | -6.0 | 28.6*
O=C(O)c1ccc(N/N=C/c2ccc(OC(=O)c3ccccc3Cl)cc2)cc1 | -10.8 | -0.8 | 9.6 | 16.3 | -17.4 | 26.9*
O=C1CCNc2cc3ccccc3cc21 | -3.2 | 3.3 | 8.6 | 4.3 | -6.9 | 30.9*
CCCCC[C@@H]1C=C(C(=O)O)[C@H](c2ccc(Cl)c(Cl)c2)N1S(=O)(=O)c1ccc(C)cc1 | 5.3 | 28.6* | -2.6 | 8.0 | 1.9 | 0.7
Cc1cccc(N=C2NC(=O)/C(=C/c3cccn3C)S2)c1C | -5.5 | 3.3 | 7.8 | 9.6 | -0.3 | 32.4*
O=C(O)Cc1ccc(NC(=O)Cc2ccc3ccccc3c2)cc1 | -1.7 | 2.7 | 4.7 | 9.0 | -2.4 | /
O=C(O)CCN1C(=O)C2C3CC(C2C1=O)C1C(c2ccccc2)c2sc(=O)[nH]c2SC31 (stereo not drawn) | 0.8 | 83.8* | 8.2 | 10.2 | 3.7 | 1.1
O=C(CSc1nc2ccccc2s1)NNC(=S)Nc1ccc(Br)cc1 | 8.0 | 24.5* | 7.1 | 3.9 | -5.5 | 19.9
COc1cccc(C(=O)NC2C(=O)N3C(C(=O)O)=C(COC(C)=O)CSC23)c1 (stereo not drawn) | -1.0 | 6.2 | 5.0 | 10.9 | 2.3 | 6.1
COc1cc(/C(O)=C(\C#N)c2nc3ccccc3[nH]2)cc(OC)c1OC | -2.3 | 3.5 | 2.7 | -0.6 | -3.2 | /
SMILES | PKA-R1A act | PAFAH1B2 FP inh | PAFAH1B3 inh | PAFAH2 FP inh | PKA-R2B activ | pPAFAH FP inh
CC1=C(C#N)c2nc(N)c(C#N)c(C)c2/C1=C\c1ccc(OCC(=O)O)c(Cl)c1 | -11.3 | 1.9 | 8.2 | 18.0 | -5.8 | 32.4*
CCOC(=O)N1CCC(NS(=O)(=O)c2ccc(NC(C)=O)c(Cl)c2)CC1 | / | / | / | / | / | 5.3
O=C(CCc1ccccc1)NNC(=S)NCc1ccc(Cl)cc1 | -5.5 | 24.8* | 7.5 | -2.2 | 12.9 | 27.6*
COc1ccc(CCNC(=O)c2ccc(CSc3ccccc3)o2)cc1 | -9.8 | 16.0 | 0.3 | -3.6 | -10.8 | 25.2*
Cc1ccc(SCc2[nH]nc3c2C(c2ccco2)C(C#N)=C(N)O3)cc1 (stereo not drawn) | 4.0 | 34.1* | 14.1 | 6.6 | -8.7 | 7.5
c1coc(CNc2nc3ccccc3s2)c1 | -4.3 | 8.4 | 13.0 | -2.0 | -4.0 | 2.7
Cc1ccc(NC(=O)CSCC(=O)N2CCN(Cc3ccc4c(c3)OCO4)CC2)cc1 | -1.2 | 1.9 | 5.6 | 1.7 | -0.9 | 6.0
Cc1ccc(NC(=S)NNc2ccc([N+](=O)[O-])cc2S(=O)(=O)Nc2ccccc2C(=O)O)cc1C | -9.3 | 25.1* | 17.8 | 38.4* | -8.6 | 29.0*
Cc1ccc(S(=O)(=O)N2C[C@]3(O)C[C@@H]4C(=O)N(c5ccccc5)C(=O)[C@@H]4C[C@]3(OC(=O)Nc3c(C)noc3C)C2)cc1 | -6.3 | / | / | / | 3.0 | /
N#C/C(=C\c1cc(Cl)c(OCc2ccc(Cl)cc2)c(Cl)c1)C(N)=O | / | / | / | / | / | 9.9
CC1CCCC(C)N1C(=O)COC(=O)CSc1ccc([N+](=O)[O-])cc1 (stereo not drawn) | -2.2 | 11.4 | 7.9 | 4.1 | -12.6 | /
Cc1cccc(CS(=O)(=O)Cc2ccc(C(=O)NCCc3ccccc3)o2)c1 | 13.7 | 3.6 | 7.6 | 6.2 | 6.4 | 28.6*
NC(=O)NN=C(C1CC1)C1CC1 | -3.7 | 4.8 | 8.4 | 7.1 | 9.9 | /
CCN(c1ccccc1)S(=O)(=O)c1ccc(Cl)c(C(=O)NCc2ccco2)c1 | 2.6 | 10.2 | 5.4 | 8.9 | 1.3 | 7.0
Cc1ccc(S(=O)(=O)N2[C@@H](c3ccccc3)C(C(=O)O)=CC[C@H]2c2cccs2)cc1 | -8.2 | 25.4* | 1.3 | 2.8 | -1.5 | 2.8
O=C(C1CCCN(Cc2cccc(Cl)c2)C1)N1CCCCC1 (stereo not drawn) | -15.6 | 4.5 | 1.0 | -8.8 | 3.5 | /
